# Measurements from PubChem BioAssay (NCI).
# This is part of a sample that, as a whole, favours compounds with a hit. Of some 83,000 tested, about 20% had one in any assay.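 In brief: 96-well plates, 48 h treatment, single concentration, percent growth endpoint.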 Unmarked numbers belong to inactive results. Calls of active or inactive are those of the source. Rule for the calls: active = growth percent below 10; inactive = the rest.
# Experiments:
# Test in all cases: NCI-60 one-dose screen, 48 h (100 = growth as untreated, 0 = no growth, -100 = all killed)
# Settings in all cases: 10 µM unless noted
# RPMI-8226 leukemia = test system: RPMI-8226 leukemia
# OVCAR-8 ovarian = test system: OVCAR-8 ovarian
# OVCAR-5 ovarian = test system: OVCAR-5 ovarian
# OVCAR-4 ovarian = test system: OVCAR-4 ovarian
# SK-OV-3 ovarian = test system: SK-OV-3 ovarian
# IGROV1 ovarian = test system: IGROV1 ovarian
# OVCAR-3 ovarian = test system: OVCAR-3 ovarian
# HS 578T breast = test system: HS 578T breast
# NCI/ADR-RES ovarian = test system: NCI/ADR-RES ovarian
# T-47D breast = test system: T-47D breast
# BT-549 breast = test system: BT-549 breast
# MDA-MB-435 melanoma = test system: MDA-MB-435 melanoma
# SW-620 colon = test system: SW-620 colon
# MCF7 breast = test system: MCF7 breast
# HCT-116 colon = test system: HCT-116 colon
# HCC-2998 colon = test system: HCC-2998 colon
# KM12 colon = test system: KM12 colon
SMILES,growth (RPMI-8226 leukemia),growth (OVCAR-8 ovarian),growth (OVCAR-5 ovarian) [%],growth (OVCAR-4 ovarian),growth (SK-OV-3 ovarian),growth (IGROV1 ovarian),growth (OVCAR-3 ovarian),growth (HS 578T breast),growth (NCI/ADR-RES ovarian),growth (T-47D breast),growth (BT-549 breast),growth (MDA-MB-435 melanoma),growth (SW-620 colon),growth (MCF7 breast),growth (HCT-116 colon),growth (HCC-2998 colon),growth (KM12 colon)
O=C1Nc2ccccc2C12C=C(c1ccccc1)Nc1c2c(-c2ccccc2)nn1-c1ccccc1 (configuration not stated),40.8%,46.6%,73,78%,87%,67.9%,70.3%,78.9%,66.2%,61.7%,70.1%,65.1%,75.6%,39%,48.6%,72.3%,56.1%
COc1ccc2cc(/C=C3\N=C(c4cc(OC)c(OC)c(OC)c4)OC3=O)c(OC)nc2c1,104%,98.4%,108,101%,96.5%,109%,109%,97.2%,105%,96.5%,104%,106%,100%,99.8%,97.9%,102%,98.9%
C=C1C(=O)O[C@H]2[C@H]1CC/C(COC(=O)CCCCC(=O)OC/C1=C/CC[C@@]3(C)O[C@H]3[C@H]3OC(=O)C(=C)[C@@H]3CC1)=C\CC[C@@]1(C)O[C@@H]21,5.66% (active),49.7%,115,82.3%,85.6%,39.4%,18.6%,82.7%,87.5%,38.6%,61.1%,56.2%,25.1%,21.3%,3.28% (active),100%,90.6%
C#C[C@@]1(O)[C@@H](CO)O[C@@H](n2cc(Cl)c3c(N)ncnc32)[C@@H]1O,-5.63% (active),-23% (active),16.1,-4.32% (active),-10.3% (active),-17.5% (active),-10.1% (active),5.45% (active),-1.89% (active),-12.9% (active),-32.9% (active),-12.3% (active),2.67% (active),-40.6% (active),4.58% (active),-33.8% (active),1.42% (active)
COc1ccc(-c2[nH]c3ccccc3c2C=C(C#N)C#N)cc1,-43.8% (active),19.4%,26.7,33.2%,28.7%,12.3%,-6.19% (active),16.4%,-12% (active),51.5%,45.9%,-34.6% (active),20.5%,11.4%,4.01% (active),-39.2% (active),3.41% (active)
CC1(C)CC[C@]2(c3nnc(-c4ccncc4)o3)CC[C@]3(C)C(=CC[C@@H]4[C@@]5(C)CCC(=O)C(C)(C)[C@@H]5CC[C@]43C)[C@@H]2C1,62.4%,81.1%,99.9,89.2%,104%,93.2%,80.8%,98.6%,97.2%,65.9%,80.3%,79.6%,85.2%,64.6%,61.3%,94.8%,93.8%
O=C1Nc2ccc(Cl)cc2/C1=N/c1nc(-c2ccc(F)cc2)cs1,8.37% (active),45.3%,75,32.2%,56.4%,25.6%,39.2%,38.5%,79.8%,25.3%,55.4%,9.56% (active),27.7%,12.5%,28.4%,42.2%,28.2%
OCCNc1nc(NCCO)nc(Nc2ccc(C3=NN(c4cc(Cl)cc(Cl)c4)C(c4ccc(C(F)(F)F)cc4)C3)cc2)n1 (configuration not stated),-1.42% (active),39.5%,89,53.6%,70.1%,41.7%,4.39% (active),43.6%,55.6%,53.5%,60.8%,42.1%,60.1%,10.7%,32.7%,,26%
C[C@]12CC[C@@H]3c4ccc(O)cc4CC[C@H]3[C@@H]1C[C@H](O)C2,79.7%,82.7%,116,87%,82.7%,79.2%,73.2%,57.6%,70.9%,96.9%,79.1%,0.155% (active),33.9%,61%,49.1%,87.6%,76.3%
